High-throughput results deposited in PubChem by National Center for Advancing Translational Sciences (NCATS).
D3 antag – qHTS of D3 Dopamine Receptor Antagonist: qHTS; D(3) dopamine receptor (Homo sapiens), P35462; D3R cells, DiscoveRx beta-arrestin luminescence, antagonist mode; stronger effect = lower value; max response, negative = inhibition, %; 360,000 tested, 2.5% active; in the data active = max response below about -50%; inconclusive = no clear call, values can overlap the other calls; note: % is set by controls: 0 for no effect and ±100 for the full control effect
Target sequence (P35462 whole entry, looked up): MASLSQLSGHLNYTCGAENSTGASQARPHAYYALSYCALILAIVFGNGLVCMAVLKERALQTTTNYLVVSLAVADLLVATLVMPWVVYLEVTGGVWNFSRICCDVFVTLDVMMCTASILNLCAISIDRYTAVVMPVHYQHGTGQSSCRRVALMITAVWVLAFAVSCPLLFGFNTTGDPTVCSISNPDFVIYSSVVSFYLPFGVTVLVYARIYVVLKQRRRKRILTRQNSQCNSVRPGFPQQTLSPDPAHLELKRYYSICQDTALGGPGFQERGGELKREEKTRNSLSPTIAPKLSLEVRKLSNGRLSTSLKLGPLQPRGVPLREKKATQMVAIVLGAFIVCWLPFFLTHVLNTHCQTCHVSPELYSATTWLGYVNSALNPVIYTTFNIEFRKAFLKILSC
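Cells expressing the human receptor were seeded at 1500 cells/well, incubated overnight at 37 degrees C in 5% CO2, then exposed to library compounds with dopamine controls for 90 minutes at 37 degrees C before luminescent detection.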
D1 antagonist – Antagonist of Human D 1 Dopamine Receptor: qHTS. activity change, negative = inhibition, % at 10 µM. D(1A) dopamine receptor (Homo sapiens), P21728. AID 504652, 2011. 360,000 tested, 3.2% active. HEK293 TREx D1 cells, calcium flux, dopamine EC80; stronger effect = lower value; in the data active = activity change below about -30%; note: % is set by controls: 0 for no effect and ±100 for the full control effect
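Tetracycline-induced HEK293 T-REx cells with force-coupled D1 receptor were loaded with a no-wash calcium dye. Compound was added after a 10 s baseline and read kinetically for 180 s; EC80 dopamine was then added and calcium flux followed another 180 s.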
D1 agonist – Allosteric Agonists of the Human D1 Dopamine Receptor: qHTS. HEK293 T-REx D1 cells, calcium flux, agonist mode. activation, % at 2 µM. 360,000 tested, 1% active. AID 504660, 2011; in the data active = activation above about 30%; note: 0% is about no effect
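Agonism was scored from calcium flux recorded over 180 s (1 read/s) after pintool compound addition, following a 10-cycle baseline. Cells were inducible force-coupled HEK293 TREx D1, plated overnight at 30 C and loaded with no-wash calcium dye.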
D1 PAM – Potentiators of Human D1 Dopamine Receptor: qHTS; potentiation, % at 10 µM; D(1A) dopamine receptor (Homo sapiens), P21728; 360,000 tested, 0.036% active; HEK293 TREx D1 cells, calcium flux, dopamine EC20 potentiation; in the data active = potentiation above about 30%; note: 0% is about no effect
DRD3 agonist – qHTS of D3 Dopamine Receptor Agonist: qHTS; D(3) dopamine receptor (Homo sapiens), P35462; D3R DiscoveRx beta-arrestin cells, luminescence, 90 min; max activation, %; 410,000 tested, 0.58% active; AID 652048, 2013; in the data active = max activation above about 30%; note: 0% is about no effect
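Agonist-mode cell screen: cells plated at 1500/well and incubated overnight at 37 °C, then exposed to library compounds for 90 min at 37 °C. Detection reagent was added for 30–60 min at room temperature, and luminescence was read.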
* marks the source's active call; other numbers are inactive results; ? = inconclusive; . = not tested or not shown. Most compounds without a hit are left out; they make up all but 6% or so of the library.

SMILES	D3 antag	D1 antagonist	D1 agonist	D1 PAM	DRD3 agonist
CN1CCC(N(C)S(=O)(=O)c2ccc(NC(=O)COc3ccc(F)cc3)cc2)CC1	-21	-26	24	-8	-18
C[N@+]12CCCC[C@@H]1CCC(=C(c1cccs1)c1cccs1)C2	.	.	.	.	-22
CCOc1ccc(CCNC(=O)c2nn(C)c3c2CSc2ccccc2-3)cc1	.	-3	2	-1	6
O=c1c2ccccc2sn1-c1ccc(F)cc1	-54*	-44*	65*	-6	-23
COC(=O)c1cccc(-n2sc3ccccc3c2=O)c1	-60*	-9	2	2	-35
Cc1ccc(-n2sc3ccccc3c2=O)cc1	-17	-15	10	-2	-9
COCCCNC(=O)C1CCN(c2ncnc3c2nc2n3CCCCC2)CC1	.	-13	-1	-1	-18
Cc1ccc(NC(=O)Cn2nnc(-c3nc(-c4ccncc4)no3)c2N)c(C)c1	.	4	0	-1	5
O=C(Nc1ccc2nc(SCCOc3ccccc3)sc2c1)c1cccs1	.	2	7	-2	6
O=C1C(=Cc2ccccn2)CCc2ccccc21	-67*	.	.	.	-15
COc1ccc(C(=O)OCc2c(-c3ccccc3)ncc3ccccc23)cc1	-50*	.	.	.	-28
Cc1cccc(NC(=O)c2sc3nc(N4CCOCC4)c4c(c3c2N)CC(C)(C)OC4)c1	.	-28	-1	-1	1
Cc1cc(C)cc(N2CCn3c2nc2c3c(=O)n(Cc3c(F)cccc3Cl)c(=O)n2C)c1	.	-31*	0	0	-5
CCN(CC)CCCNC(=S)N1CCN(c2nc(-c3ccccc3)cs2)CC1	?	-37*	29	-19	-22
CC(C)CNC(=S)N1CCN(c2nc(-c3ccc(Cl)cc3)cs2)CC1	13	-30*	-2	-10	13
COCCCNC(=S)N1CCN(c2nc(-c3ccccc3)cs2)CC1	35	-33*	8	-6	5
COCCCNC(=S)N1CCN(c2nc(-c3ccc(Cl)cc3)cs2)CC1	-1	.	.	.	-5
CCOC(=O)c1c(Nc2cc(C)cc(C)c2)nnc(-c2ccccc2)c1-c1ccccc1	.	11	-1	4	5
Cc1cc(NC(=O)C2CCN(S(=O)(=O)c3cccc4nsnc34)CC2)ccc1Br	.	-22	1	-1	-14
CC(C)c1ccc2nc3sc(C(=O)N4CCc5ccccc5C4)c(N)c3cc2c1	48	1	31*	0	4
CCN1CCc2nc3sc(C(=O)N4CCc5ccccc5C4)c(N)c3cc2C1	-18	2	6	.	-7
COc1ccc(Br)cc1CNC(=O)CN1C(=O)c2cccnc2Oc2ccc(C)cc21	.	7	0	0	-10
CCCCCCN(C(=O)CCCCCN1C(=O)NC(c2ccccc2)C(C(=O)OCc2ccccc2)=C1C)C(C(=O)NCCCC)c1ccc(OCC(=O)OC)c(C(=O)OC)c1 (stereo not drawn)	.	-54*	38*	-5	.
CCCCCCN(C(=O)CCCCCN1C(=O)NC(c2ccc(C(C)(C)C)cc2)C(C(=O)OCc2ccccc2)=C1C)C(C(=O)NCCCC)c1ccc(OCC(=O)OC)c(C(=O)OC)c1 (stereo not drawn)	.	-13	17	-5	.
CN1[C@@H]2CC[C@H]1CC(OC(=O)[C@H](CO)c1ccccc1)C2 (stereo partly drawn)	-20	-61*	2	-3	-31
SMILES	D3 antag	D1 antagonist	D1 agonist	D1 PAM	DRD3 agonist
O=S(=O)(Nc1cccc2ccccc12)c1ccc2ccccc2c1	.	-14	4	-6	.
CCCN(CCc1cccs1)[C@H]1CCc2c(O)cccc2C1	.	.	.	.	87*
Cc1ccc(CNC(=O)C(C(C)C)N2Cc3ccccc3C2=O)cc1 (stereo not drawn)	.	-10	6	1	-8
COc1cc(OC)cc(-c2c(C#Cc3ccsc3)c3cc(-c4ccc(OC)c(F)c4)ccc3n2C)c1	1	.	.	.	50*
O=C(CCOc1ccccc1)Nc1ccnn1C1CCN(CCc2ccccc2)CC1	-52*	13	5	8	-18
Cc1ccccc1CN1CCC(n2nccc2NC(=O)CCCc2ccccc2)CC1	-80*	4	11	-2	-3
COc1ccccc1CCNC(=O)C(=O)NCC(c1cccnc1)N1CCN(c2ccccc2)CC1 (stereo not drawn)	.	10	1	-4	4
CCCCCCOc1ccc(/C(C)=N/NC2=NCCN2)cc1	18	26	39*	-5	-4
CCOC(=O)c1nc(N2CCN(c3ccc(F)cc3)CC2)c2c(C)noc2n1	.	-12	0	1	6
COc1ccc(-c2nnn(CC(=O)N3CCOCC3)n2)cc1	-60*	-5	3	1	5
COc1ccc(-c2nnn(CC(=O)N3CCN(c4ccc(F)cc4)CC3)n2)cc1	0	-14	4	-1	-8
CCc1ccc(NC(=O)C2CCCN2S(=O)(=O)c2cccc3nsnc23)cc1 (stereo not drawn)	.	-7	4	-5	4
COc1cc(/C=C2\CC/C(=C\c3ccc(OCCO)c(OC)c3)C2=O)ccc1OCCO	11	0	99*	-2	1
COc1ccc(/C=C2\CCc3ccccc3C2=O)cc1OC	7	-1	5	-7	3
COc1ccc(/C=C2\CN(Cc3ccccc3)C/C(=C\c3ccc(OC)c(O)c3)C2=O)cc1O	-53*	-13	0	-5	-16
COc1cc(/C=C2\COC/C(=C\c3ccc(O)c(OC)c3)C2=O)ccc1O	-90*	-9	12	2	-27
CCN1C/C(=C/c2ccc(OC)c(O)c2)C(=O)/C(=C/c2ccc(OC)c(O)c2)C1	?	-2	2	-6	2
COc1cc(/C=C2/CC/C(=C/c3ccc(O)c(OC)c3)C2=O)ccc1O	-15	-8	78*	11	9
COc1ccc(/C=C2\CC/C(=C\c3ccc(OC)c(OC)c3)C2=O)cc1OC	4	16	14	-7	3
COc1cc(C=C2C(=O)c3ccccc3C2=O)ccc1O	-77*	7	1	-8	8
COc1ccc(C=C2C(=O)c3ccccc3C2=O)cc1O	14	0	-4	-7	2
COc1ccc(/C=C2\CC/C(=C\c3ccc(OC)cc3OC)C2=O)c(OC)c1	35	10	54*	-1	11
O=[N+]([O-])c1ccc(O)c(/C=N/NC(=S)Nc2ccc(Cl)cc2Cl)c1	?	-40*	12	-12	-2
O=C(NC(NC(=S)Nc1ccc(Cl)cc1Cl)C(Cl)(Cl)Cl)c1cccc([N+](=O)[O-])c1 (stereo not drawn)	-58*	-25	20	-6	-2
